# Reference: PubChem BioAssay (NCI)
# “And” between values parts separate entries of the source, which are not always exact repeats. Equal entries are not always repeated. This is part of a sample that, as a whole, favours compounds with a hit. Of some 83,000 tested, about 20% had one in any assay.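 Single-dose data. Exposure time 48 hours. Values below 10 considered active.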 Values without a mark were called inactive. The source made the active and inactive calls.
# System: NCI-H460 lung
# Experiment: NCI-60 one-dose screen, 48 h (100 = growth as untreated, 0 = no growth, -100 = all killed)
# Conditions: 0.01 µM
# Procedure: Growth inhibition of the NCI-H460 human Non-Small Cell Lung tumor cell line is measured as a screen for anti-cancer activity. Cells are grown in 96 well plates and exposed to the test compound for 48 hours. Compounds are tested at a single concentration, which is 10^-5 M for most compounds. The reported endpoint is percent growth (GI% or GIPRCNT), where numbers from 0 - 100% represent growth inhibition, and numbers from -100% - 0 represent cell death. For example, a value of 40 represents 60% growth inhibition. A value of 0 means no net growth occurred over the course of the experiment. A value of -40 indicates 40% of cells at the beginning of the experiment died by the end of the experiment. A value of -100 means all cells are dead at the end of the experiment.
# NCI-60 Human Tumor Cell Lines Screen was performed using the standard one-dose NCI protocol, which is described in more detail at https://dtp.cancer.gov/discovery_development/nci-60/default.htm.
# Compounds with GIPRCNT values below 10 were considered active. Activity score was based on GIPRCNT using the following formula: […]
# Score is 0 for GIPRCNT values of 100 or above, 50 for GIPRCNT values of 0, and 100 for GIPRCNT values of -100.
row,SMILES,growth
1,CC(=O)O[C@H]1C(=O)[C@@]2(C)[C@H]([C@H](OC(=O)c3ccccc3)[C@]3(O)C[C@H](OC(=O)[C@H](O)[C@@H](NC(=O)c4ccccc4)c4ccccc4)C(C)=C1C3(C)C)[C@]1(OC(C)=O)CO[C@@H]1C[C@@H]2O,13.8%

# Same assay, conditions: 2.5 µM
row,SMILES,growth
1,CC(=O)O[C@H]1C(=O)[C@@]2(C)[C@H]([C@H](OC(=O)c3ccccc3)[C@]3(O)C[C@H](OC(=O)[C@H](O)[C@@H](NC(=O)c4ccccc4)c4ccccc4)C(C)=C1C3(C)C)[C@]1(OC(C)=O)CO[C@@H]1C[C@@H]2O,3.32% (active)

# Same assay, conditions: 5 µM
row,SMILES,growth
1,CC(=O)O[C@H]1C(=O)[C@@]2(C)[C@H]([C@H](OC(=O)c3ccccc3)[C@]3(O)C[C@H](OC(=O)[C@H](O)[C@@H](NC(=O)c4ccccc4)c4ccccc4)C(C)=C1C3(C)C)[C@]1(OC(C)=O)CO[C@@H]1C[C@@H]2O,4.65% (active)

# Same assay, conditions: 10 µM
row,SMILES,growth
1,NCc1c(O)ccc2ccccc12,108%
2,CC[C@@]1(OC(=O)CN(C)C)C(=O)OCc2c1cc1n(c2=O)Cc2cc3c(N)cccc3nc2-1,-5.75% (active)
3,N#CC(=C1C=CC(=NO)C=C1)c1ccccc1,1.48% (active)
4,COc1ccc(N)c2c1C(=O)c1ccccc1C2=O,98.1%
5,O=[N+]([O-])c1cc(S(=O)(=O)Nc2ccccc2)ccc1Cl,108%
6,O=C1C(Cl)=C(Cl)C(Cl)(Cl)C(Cl)C1(Cl)Cl (stereo not given),118%
7,CN(CC(=O)O)c1ccc(/C=C/c2ccnc3ccccc23)cc1,94.5%
8,O=C(NC(=S)Nc1ccccn1)c1ccccc1,94%
9,CC(=O)O[C@H]1C(=O)[C@@]2(C)[C@H]([C@H](OC(=O)c3ccccc3)[C@]3(O)C[C@H](OC(=O)[C@H](O)[C@@H](NC(=O)c4ccccc4)c4ccccc4)C(C)=C1C3(C)C)[C@]1(OC(C)=O)CO[C@@H]1C[C@@H]2O,8.92% (active) and 6.58% (active)
10,ClCCn1c(CCl)nc2ccc(Cl)cc21,0.311% (active)
11,CN(C)CCNc1cccc2sc3ccc(O)cc3c(=O)c12,16%
12,O=C(CNS(=O)(=O)Cc1ccccc1)NNc1ccccc1,29.4%
13,Cn1ncc2cc3c(Nc4ccc(Cl)cc4)cccc3nc21,89.8%
14,O=c1[nH]cc(/C=N\Nc2ccccc2)c(=O)[nH]1,47.6%
15,O=C1c2cccc3cc([N+](=O)[O-])cc(c23)C(=O)N1CCN1CCCC1,-28.8% (active)
16,S=C1SCN(CCc2ccccc2)CN1CCc1ccccc1,108%
17,COc1ccc(C(C#N)=C2C=CC(=NO)C=C2)cc1,65.8%
18,CCC(=O)Oc1ccc(/C=N/NC(N)=S)nc1,52%

row,SMILES,growth
1,Cc1cc(N=C2C=CC(=[N+](C)C)C=C2)c(N)cc1N,102%
2,S=P(N1CC1)(N1CC1)N1CC1,116% and 40.2%
3,N#C/C(=C/N1C(=O)/C(=C/c2ccc([N+](=O)[O-])cc2)SC1=S)c1nc2ccccc2s1,90.3%
4,COc1ccc2c(c1)[nH]c1c(/C=C/c3ccccc3)nccc12,56.2%
5,COc1cc(N)ccc1Nc1c2ccccc2nc2ccccc12,4.72% (active)
6,O=C(O)c1ccccc1.[Ag],100%
7,CC1CCC2(C(=O)O)CCC3(C)C(=CCC4C5(C)CC(O)C(O)C(C)(CO)C5C(O)CC43C)C2C1C (stereo not given),111%
8,O=S(=O)(c1cc(Cl)ccc1O)c1cc(Cl)ccc1O,85.1%
9,Cc1cc(O)c2c(c1O)C(=O)C13C(=C2O)C(=O)C2C(O)C1C1C(O)C3C(=O)C3=C(O)c4c(O)cc(C)c(O)c4C(=O)C321 (stereo not given),0.0816% (active)
10,COc1ccc2oc(-c3ccc(Cl)cc3)c(N3CCN(C)CC3)c2c1,-62.6% (active)
11,CCOC(=O)[C@]1(Br)CC[C@@]1(Br)C(=O)OCC,117%
12,Cc1cc(Cl)ccc1NC(=O)/C(Cl)=C1/Sc2ccccc2NC1=O,99.4%
13,CN(C)c1ccc(/C=C/c2ccnc3ccccc23)cc1N,77.9%
14,Cn1c2nc3ccccc3c-2nc2ccccc21,86.9% and 86.5%
15,Cc1cc(C)c(N2C(=O)CC(Sc3ccccc3N)C2=O)c(C)c1 (stereo not given),95.6%
16,COc1cccc(C(c2cc3c(cc2O)OCO3)N2CCOCC2)c1OC (stereo not given),104%
17,O=C1c2ccccc2CCC1(Br)Br,95%
18,C=C1N(C)c2ccc(Cl)cc2C1(C)C,39.4%

# Same assay, conditions: 100 µM
row,SMILES,growth
1,S=P(N1CC1)(N1CC1)N1CC1,26.3%
